# Screens from PubChem.
# Hits are enriched below; roughly 7.3% of the tested compounds scored in any of these assays.
# HCV inh = HCV inhibition; AID 651820; hit rate 3.4% among 340,000; Potency, µM (top dose mostly 41.8 µM), for the others: top-dose activity change, negative = inhibition, most hits filed as inhibitors; Huh7.5.1 HCVcc-Cre infection, luciferase reporter, 44 h; active = well fitted inhibition curve with a large enough effect; inconclusive = small, poorly fitted or top-dose-only effect, or another doubt; inactive = no such curve, though single readings can be large or run the other way; note: potency is the fitted concentration of half-maximal effect
#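 Seed cells (1,000/well) for 4 h; treat with compound and infect with HCVcc-Cre, moi about 0.5. Incubate 44 h, then detect luciferase activity.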
# Vaccinia mCherry = vaccinia inhibition (mCherry reporter); hit rate 0.63% among 310,000; Vaccinia virus mCherry reporter infection, fluorescence; AID 720579; Potency, µM (doses to about 36.5 µM), for the others: top-dose activity change, negative = inhibition, usual class: inhibitors; calls by dose curve; tested in A549 cells; note: potency is the fitted concentration of half-maximal effect; nearly all actives have a fitted effect of over 35% in size
# FMDV inh = blocks foot and mouth disease virus. FMDV antiviral cell-based qHTS. Potency, µM (top dose mostly 57.9 µM), for inactives: top-dose activity change, negative = inhibition, hits mostly inhibitors. hit rate 1.2% among 410,000; calls by dose curve; tested in HEK293T cells; note: read-out not given here; potency is the fitted concentration of half-maximal effect; nearly all actives have a fitted effect of over 45% in size
# Vaccinia Venus = inhibitors of vaccinia virus (Venus reporter) | Vaccinia virus Venus reporter expression, fluorescence | Potency, µM (series often up to 36.5 µM), inactives show at the top dose activity change, negative = inhibition, hits mostly inhibitors | hit rate 0.46% among 330,000; calls by dose curve; tested in A549 cells; note: potency is the fitted concentration of half-maximal effect; nearly all actives have a fitted effect of over 30% in size
# HCMV antiviral = inhibitors of human cytomegalovirus | hit rate 4.5% among 410,000 | HFF cells, HCMV-luciferase reporter, 72 h; stronger effect = lower value | activity change, negative = inhibition, % at 57.5 µM; in the data active = activity change below about -60%; inconclusive = no clear call, values can overlap the other calls; inactive = above about -39%
#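 Luciferase read-out from HCMV-luciferase-infected HFFs (MOI 1 PFU/cell) 72 h post infection at 37C; compounds added after 16 h cell attachment; activity normalized between buffer-only basal and Salinomycin (10uM) inhibitor controls.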
# The depositor's hits bear a star; i = inactive; ? = inconclusive; · = no result shown. % is set by controls: 0 for no effect and ±100 for the full control effect.
SMILES,HCV inh,Vaccinia mCherry,FMDV inh,Vaccinia Venus,HCMV antiviral
CCCOc1ccccc1C(=O)N(Cc1cccc(Br)c1)C1CCS(=O)(=O)C1 (stereo unspecified),14%,-3%,0.71µM*,-10%,-32
COc1ccc(-c2c(-c3ccc4c(c3)OCO4)noc2-c2ccsc2)cn1,·,-1%,·,-12%,·
O=C(CCNC(=O)c1ccco1)Nc1cccc(C(F)(F)F)c1,2%,i,-3%,0%,-6
O=C(CCC(=O)N1CCOc2ccc(Cl)cc21)NCCCN1CCC(Cc2ccccc2)CC1,?,11%,-17%,-20%,-75*
CCOc1ccccc1NC(=O)C(CC(C)C)NS(=O)(=O)c1ccc2c(c1)CCN2C(C)=O (stereo unspecified),·,1%,16%,-4%,-16
Cc1cc(C(=O)Nc2ccc3ccccc3c2)oc1C,11µM*,?,-2%,-6%,58
CCOc1ccc(N(C)S(=O)(=O)c2ccc3c(c2)C(C)(C)C(=O)N3C)cc1,·,-10%,?,3%,1
CCC(=O)NC(c1cccc([N+](=O)[O-])c1)c1c(OC(C)=O)ccc2ccccc12 (stereo unspecified),-14%,·,?,-29%,33
COc1cccc(-c2cc3nc4c(c(N5CCC6(CC5)OCCO6)n3n2)CCC4)c1,16µM*,·,-9%,·,8
Cc1ccc2nc(/C=C/c3ccc(N(C)C)cc3)ccc2c1,·,-1%,·,11%,·
CN1C(=O)/C(=C\c2ccccc2F)Sc2ccc(C(=O)NC3CCN(Cc4ccccc4)CC3)cc21,4µM*,·,?,·,-71*
O=C(NCc1ccccc1CN1CCCC1)c1ccc(S(=O)(=O)Nc2ccccc2F)cc1,·,?,-7%,-25%,-75*
Cc1ccc(N2NC(=O)/C(=C\c3cc4c(cc3[N+](=O)[O-])OCO4)C2=O)cc1C,7%,i,13µM*,-10%,102
CCOC(=O)/C=C/[C@@H](CCc1ccccc1)NC(=O)C(F)(F)F,·,·,·,·,-12
O=C(NCc1ccccc1)c1ccc(CSc2nc3cccnc3n2Cc2ccccc2)cc1,·,?,-22%,-28%,-23
O=C(c1ccc(F)c(F)c1)N1CCOc2ccc(CN3CCN(CCO)CC3)cc2C1,·,i,-2%,0%,·
CN(C)CCCNC(=O)c1cc2sc3ccccc3c2s1,10µM*,-28%,-2%,-13%,-38
COc1cc(C(=O)Oc2cccc(/C=N/NC(=O)c3cc(C)[nH]n3)c2)cc(OC)c1OC,?,-20%,-2%,-2%,32
CCOC(=O)c1c(C)oc2ccc(N(C(=O)c3ccncc3)S(=O)(=O)c3ccc(F)cc3)cc12,·,-16%,6%,-8%,-5
Cc1ccc[n+](CC(=O)c2ccc(-c3ccccc3)cc2)c1,-16%,i,-20%,-10%,-68*
COc1ccc(/C=N\NC(=O)c2ccc([N+](=O)[O-])cc2)cc1COc1c(F)c(F)cc(F)c1F,1.6µM*,·,?,·,19
Cc1ccc(/C=C2\C(=O)NC(=O)N(CCc3ccc(F)cc3)C2=O)o1,9%,·,22µM*,·,27
CCC(C)NC(=O)CSc1nnc(-c2cc(-c3cccs3)nc3ccccc23)o1 (stereo unspecified),0%,·,-22%,2.8µM*,-19
COc1ccc(-c2cscc2N)cc1,·,·,·,·,-3
Cc1ccc(C)c(N2CCN(CCCNC(=O)CCC(=O)N3CCOc4ccc(Cl)cc43)CC2)c1,·,·,·,·,-83*
SMILES,HCV inh,Vaccinia mCherry,FMDV inh,Vaccinia Venus,HCMV antiviral
C#CCOCCOCCOCCNc1nc(N2CCN(C(=O)CCCCCCCCCCNC(=O)[C@@H](CCSC)n3cc(CCO)nn3)CC2)nc(N2CCN(C(=O)CCCCCCCCCCNC(=O)[C@H]([C@@H](C)CC)n3cc(CCCCCN)nn3)CC2)n1,?,-18%,?,10µM*,·
CCN(CC)S(=O)(=O)c1cc(NC(=O)Cc2ccsc2)ccc1C,13µM*,?,0%,?,-28
COc1ccc([C@@H]2[C@H](C(=O)N3CCOCC3)CC(=O)N2C(=O)/C=C/c2ccccc2)cc1,·,·,·,·,-21
Cc1ccc(CSc2nnc(SCC(=O)N/N=C/c3ccc(C(=O)O)cc3)s2)cc1,11%,?,-9%,-4%,-66*
CCN1CCc2c(sc(-n3cccc3)c2C(C)NC(=O)Nc2ccccc2C)C1 (stereo unspecified),·,-6%,27%,-7%,-67*
CCN(C[C@H]1N[C@@](Cc2ccccc2)(C(=O)OC)[C@H]2C(=O)N(C)C(=O)[C@@H]12)S(=O)(=O)c1ccc(C(F)(F)F)cc1,?,-16%,-24%,0%,-8
CCCc1cnc2c(c1SCC(=O)N1CCC(C)CC1)c(=O)n(C)c(=O)n2C,·,-9%,-22%,-7%,-35
